Source: PubChem BioAssay (National Center for Advancing Translational Sciences (NCATS))
Shown is part of a subset that was picked to be rich in hits.
LmPK inhibitor – LmPK (Leishmania mexicana) enzyme inhibition; Potency, µM (doses to about 57.5 µM), for the others: top-dose activity change, negative = inhibition, actives largely listed as inhibitors; purified LmPK, Kinase-Glo ATP luminescence, 1 h; 290,000 compounds, 0.37% hits; further: potency means the concentration at half of the fitted maximal effect; on the % scale 0 is the no-effect control and ±100 the full control effect
Target sequence (Q27686 whole entry, looked up): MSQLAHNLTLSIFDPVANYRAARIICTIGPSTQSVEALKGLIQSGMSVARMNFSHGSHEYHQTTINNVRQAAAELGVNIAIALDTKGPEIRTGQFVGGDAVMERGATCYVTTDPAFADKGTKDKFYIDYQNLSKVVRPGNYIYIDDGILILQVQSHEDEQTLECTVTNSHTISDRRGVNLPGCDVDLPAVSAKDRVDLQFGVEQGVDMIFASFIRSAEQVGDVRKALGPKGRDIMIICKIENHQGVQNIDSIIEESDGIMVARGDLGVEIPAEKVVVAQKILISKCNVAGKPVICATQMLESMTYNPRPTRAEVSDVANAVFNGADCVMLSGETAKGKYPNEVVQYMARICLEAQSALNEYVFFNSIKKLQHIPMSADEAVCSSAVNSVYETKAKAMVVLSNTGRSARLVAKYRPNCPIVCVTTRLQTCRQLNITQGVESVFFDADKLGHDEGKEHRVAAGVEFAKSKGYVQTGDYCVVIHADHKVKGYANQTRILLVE
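Screened at intermediate enzyme activity to detect both inhibitors and activators: LmPK at 0.1 nM, with a 0.5 nM enzyme column as activation reference. PEP 0.5 mM, ADP 0.1 mM; ATP detected by luminescence after 1 h.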
Cycloheximide cs – counter-screen hit for Shiga toxin inhibitors, cycloheximide; 300,000 compounds, 12% hits; AID 2314; cell reporter, cycloheximide protein synthesis inhibition counterscreen; max response, %; in the data active means max response mostly above about 13%, no sharp cut-off; inactive means mostly below about 14%; further: read at 38.3 µM for the half of the compounds with a filed dose; 0% is about no effect
NS1 inh – blocks influenza NS1 protein function; Potency, µM (highest dose often 46.1 µM), for inactives: at the highest dose activity, positive = more growth; 270,000 compounds, 0.4% hits; AID 2326; calls by dose curve; further: potency means the concentration at half of the fitted maximal effect; actives are rising curves; nearly all actives have a fitted effect of over 50% in size
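In this qHTS, NS1 from influenza A is expressed in budding yeast, where it slows growth. Cells are switched from glucose to 2% galactose medium (pH 6.0, -URA), treated with compound, and growth recovery is read at OD600.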
SARS PLpro yeast – SARS-CoV PLP inhibition in yeast; 330,000 compounds, 0.19% hits; S. cerevisiae expressing SARS-CoV PLpro, growth rescue; Potency, µM (doses to about 32.9 µM), for the others: at the top dose activity, positive = growth rescue, hits mostly activators; calls by dose curve; further: potency means the concentration at half of the fitted maximal effect; 0% is about no effect; nearly all actives have a fitted effect of over 55% in size
Tb PYK inh – T. brucei pyruvate kinase inhibition. Q57TT1. TbPYK enzyme, Kinase-Glo Plus ATP luminescence, 45 min. Potency, µM (series often up to 76.8 µM), for the others: top-dose activity, negative = inhibition, most hits filed as inhibitors. 410,000 compounds, 0.12% hits; further: potency means the concentration at half of the fitted maximal effect; on the % scale 0 is the no-effect control and ±100 the full control effect; nearly all actives have a fitted effect of over 50% in size
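In this concentration-response screen, enzyme-free wells defined baseline while DMSO plates tracked drift. Each reaction combined TbPYK, substrate, compound and 130 uM ADP for 45 min at room temperature. Kinase-Glo Plus luminescence gave the signal.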
Shiga inhibitor – blocks Shiga toxin action in Vero cells. Vero cells, Shiga toxin protein synthesis inhibition reporter. 290,000 compounds, 9.2% hits. AID 2315. inhibition, % at 38.7 µM; in the data active means inhibition mostly above about 28%, no sharp cut-off; inactive means mostly below about 43%; further: 0% is about no effect
Starred values were filed as active, the others as inactive; ? = inconclusive; . = not tested or not shown; [ ] = dose if it differs, or a comment. Unless noted, the call rests on the fitted dose curve; in most records, active means well fitted curve in the direction sought with a large enough effect; inconclusive means small, poorly fitted or top-dose-only effect, or another doubt; inactive means no such curve, though single readings can be large; an effect the other way counts as inactive or inconclusive.

SMILES	LmPK inhibitor	Cycloheximide cs	NS1 inh	SARS PLpro yeast	Tb PYK inh	Shiga inhibitor
O=C(Oc1ccc(-c2cn3c(n2)SCC3)cc1)c1ccccc1	-3.7%	11.9*	-4.1%	-5.2%	-17.6%	11.1
CCCCNC(=O)CSc1nc2ccccc2nc1Cc1ccccc1	.	.	.	.	-7.9%	.
O=C1CN(C(=O)COc2ccc(F)cc2Br)c2ccccc2N1	0.2%	15.0	2.7%	0.8%	1.1%	36.0*
N#Cc1ccc(C(=O)NC2CCCCCCC2)cc1	0.1%	22.2*	-14.4%	-10.4%	-3.3%	82.7*
S=C(NCCC1=CCCCC1)Nc1ccc(Cl)cc1	2.8%	44.3*	9.1%	1.6%	2.8%	62.8*
CCCCc1ccc(-c2ccc(C)cc2O)nc1	8.4%	24.8*	-14.2%	5.9%	-8.6%	58.3*
CCN(CC)c1ccc2c(C)c(-c3ccc(N)cc3)c(=O)oc2c1	-0.3%	26.9*	21.5%	-8.7%	14.1%	33.7*
Cc1ccc(C(=O)c2sc(Nc3ccc(F)cc3)nc2N)c(C)c1	.	.	.	.	-13.6%	.
Cc1ccc(-c2cc(C(=O)NCCCn3ccnc3)no2)cc1	-10.6%	25.9*	2.0%	1.3%	-1.4%	49.6*
COc1ccc(-c2nnn(CC#N)n2)cc1OC	-6.2%	-2.5	-1.2%	5.9%	-7.5%	-12.4
CC(CN1CCN(c2ccccc2)CC1)c1ccccc1 (configuration not stated)	-8.8%	7.1	-0.5%	-13.1%	-8.2%	21.5
Cc1cccc(C(=O)N/N=C/c2ccc3c(c2)OCO3)n1	-5.2%	17.6	-13.1%	-2.1%	-1.8%	40.8
O=C1C=C(c2cc3ccccc3s2)C[C@@H](c2ccc3c(c2)OCO3)C1	.	.	.	-2.3%	-2.7%	.
CCC(=O)Nc1cccc(-n2nnnc2SCC(=O)c2ccc(C)c(C)c2)c1	2.8%	26.0*	-4.0%	?	-7.9%	42.2*
Cc1cc(NC(=O)c2ccc3c(c2)OCO3)ccc1NC(=O)c1ccccc1	-5.3%	14.7	5.5%	-1.1%	0.0%	39.0
COc1ccc(-n2nc3cc(C)c(N)cc3n2)cc1Cl	-2.1%	39.8*	28.8%	9.8%	-8.8%	39.1*
Cc1ccc2[nH]c3c(=O)n4c(nc3c2c1)SCC4	-4.7%	24.0*	.	0.7%	-6.1%	28.1
Cc1ccc(NC(=O)c2ccccc2Br)cc1S(=O)(=O)N(C)C	8.3%	12.9	.	-0.1%	4.4%	41.0
Cc1c(-c2ccccc2)c(=O)oc2c(CN3CCOCC3)c(O)ccc12	.	.	.	.	-7.1%	.
COc1ccc(C)cc1NC(=O)Cc1csc(NC(=O)Nc2ccccc2OC)n1	.	.	.	.	-2.9%	.
Nc1ccc(Oc2ccc3nc(-c4ccccc4)c(-c4ccccc4)nc3c2)cc1	-2.5%	1.2	-92.8%	2.4%	6.5%	-6.8
CNC(=O)NC(=O)Cn1cnc2sc(-c3ccccc3)cc2c1=O	2.4%	-2.5	-4.0%	0.6%	0.5%	21.8
CCCNC(=O)COC(=O)c1ccccc1C(=O)c1ccc(Cl)c([N+](=O)[O-])c1	0.3%	59.7*	.	2.4%	-0.7%	41.1
Cc1c(Cl)c(C(=O)N2CCCc3ccccc32)nn1C	-2.2%	16.2	-35.7%	-6.9%	-3.7%	47.4*
COc1ccccc1N1CC(C)(C)C(=O)N(C(=O)c2ccc(Cl)cc2)C1=S	-0.7%	11.6	-3.4%	-0.7%	-1.1%	45.6
SMILES	LmPK inhibitor	Cycloheximide cs	NS1 inh	SARS PLpro yeast	Tb PYK inh	Shiga inhibitor
N/C(=N\OC(=O)COc1ccc2ccccc2c1Br)c1ccncc1	-0.1%	23.5*	-0.5%	-3.3%	.	91.3*
COc1ccc(/C=N/OCC(=O)NC(c2ccccc2)c2ccccc2)cc1OC	1.0%	10.3	16.1%	15.8%	-2.8%	2.1
O=C(NCCc1nc2ccccc2[nH]1)c1cccc(Br)c1	2.7%	-2.4	4.8%	4.0%	-0.9%	-2.6
CCCCn1c2c(cc(C(=O)OC)c1=O)C(=O)CCC2	.	.	.	.	0.3%	.
Nc1nc(SCC(=O)Nc2ccc(OCc3ccccc3)cc2)n[nH]1	-1.7%	27.9*	2.2%	0.4%	-8.4%	57.5*
O=C(CCn1c(=S)oc2ccccc21)Nc1ccc2c(c1)OCCO2	1.9%	14.8*	-2.9%	-0.1%	3.4%	12.9
C/C(=N\NC(=O)c1nnn(-c2nonc2N)c1CN1CCCCC1)c1ccccc1O	-5.1%	-4.9	15.2%	1.5%	2.9%	20.0
COc1ccc(C2c3[nH]c4ccc(OC)cc4c3CCN2C(=O)Nc2ccccc2)cc1 (configuration not stated)	.	.	.	.	0.7%	.
CCOC(=O)c1c(NC(=O)C(NCCN(C)C)c2ccccc2)sc2c1CCCC2 (configuration not stated)	3.8%	-3.8	12.6%	-1.0%	0.5%	-15.2
Cn1cc([N+](=O)[O-])c(C(=O)N/N=C\c2c[nH]c3ccccc23)n1	-1.4%	8.7	1.6%	0.0%	2.9%	-2.8
Cc1ccc2nc(NC(=O)[C@H](C)N3C(=O)C4CC=CCC4C3=O)sc2c1 (some centres not stated)	1.5%	32.6*	.	1.4%	1.3%	36.8*
COC(=O)c1ccc(C2N=C(c3cccs3)CC(c3ccccc3O)N2)cc1 (configuration not stated)	0.3%	38.1*	.	-19.3%	0.6%	100.0*
CCOC(=O)Cc1csc(NC(=O)/C=C/c2ccc(OC)cc2)n1	1.4%	37.4*	.	-3.1%	-1.7%	114.8*
CC(=O)[C@@]1(O)C(C)CC2C3C=C(C)C4=Cc5c(cnn5-c5ccccc5)C[C@]4(C)C3C(O)C[C@@]21C (some centres not stated)	-4.6%	0.5	?	-0.6%	-1.8%	-15.1
CCCn1cnc2cc(NCc3ccccc3O)ccc21	-12.3%	38.9*	1.9%	0.2%	-8.8%	113.4*
Cc1ccc(C(=O)NCCc2ccccc2)cc1	-13.3%	-2.1	-15.1%	-14.3%	-2.9%	-1.7
CCOc1ccccc1/C=N/Nc1nc(C)cc(=O)[nH]1	-1.3%	-1.3	0.9%	0.5%	0.9%	-5.4
CCOc1ccc(S(=O)(=O)Nc2cc(SCC(=O)O)c(O)c3ccccc23)cc1	20µM*	14.6	-103.1%	-31.6%	?	6.1
Cc1ccc(Cn2nnc3c(=O)[nH]c(C4CCN(S(=O)(=O)Cc5ccccc5)CC4)nc32)cc1	-4.0%	31.1*	16.1%	4.5%	0.0%	77.6*
Cc1cc(C)n(-c2ccc(C(=O)Nc3sccc3C(N)=O)cc2)n1	1.6%	34.6*	-15.6%	-9.6%	3.2%	47.1*
O=C(Nc1ccc(Oc2cccnc2)cc1)c1ccccc1Cl	-1.1%	27.5*	-7.9%	-16.8%	4.9%	1.9
CCOC(=O)/C(C#N)=C/N=c1ccc(C)cn1C	2.9%	51.3*	-3.0%	0.4%	-6.7%	67.8*
COc1cccc(NC(=O)C(C)OC(=O)CCCNC(=O)c2ccc(Cl)cc2)c1 (configuration not stated)	0.0%	24.5*	6.7%	3.8%	-1.1%	100.3*
COc1ccccc1NC(=O)CCn1cnc2ccccc2c1=O	.	.	.	-3.0%	-7.1%	.
